Measurements as given in PubChem BioAssay (EPA / NIEHS).
“And” between values parts separate entries of the source, which are not always exact repeats. Equal values may be shown once. Inconclusive results are not listed. The source holds several records for some structures; these can differ, active in one and inactive in another. The source made the active and inactive calls. Rule for the calls: active = hit-call score of the fitted dose curve at least 0.9, where 1 is the maximum; inconclusive = response in the unintended direction; inactive = score below 0.9.

Columns and labels:
[1] = ATG_XTT_Cytotoxicity: Cytotoxicity Assessment in the Attagene TRANS-FACTORIAL HepG2 Assay (AID 2283584);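 for AC50: cells exposed to compound for 24 h before reading; active means loss of viability signal versus DMSO baseline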
How it was run: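 HepG2 human liver cells, transiently transfected with multiple GAL4-UAS reporter units, were dosed and read at 24 h by XTT as cell number. Loss of signal was fitted relative to DMSO negative control baseline.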

[2] = TOX21_p53_BLA_p2_viability: Viability Assessment in the Tox21 HCT-116 p53 Agonism Beta-lactamase Assay, Phase 2 (AID 2283591);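 note: compound exposure lasted 16 h at 37 °C; actives lower the ATP signal meaning cytotoxicity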
How it was run: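 HCT116 p53-bla cells, 4000/well, dosed after 5 h plating (217-fold dilution of DMSO stocks) and incubated 16 h at 37C. Viability taken as cellular ATP by CellTiter-Glo luminescence after 30 min RT; signal loss marks cytotoxicity.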

[3] = target: Cellular tumor antigen p53 (Homo sapiens) (UniProt P04637); experiment: TOX21_p53_BLA_p2_ratio: Tox21 HCT-116 p53 Agonism Beta-lactamase Assay, Ratio, Phase 2 (AID 2283592)
How it was run: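 Ratio endpoint: beta-lactamase cleavage of CCF4-AM, blue (460 nm) over green (530 nm). HCT116 reporter line; 16 h treatment, 37C; substrate 2 h RT.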

[4] = TOX21_p53_BLA_p3_viability: Viability Assessment in the Tox21 HCT-116 p53 Agonism Beta-lactamase Assay, Phase 3 (AID 2283593);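 note: cells exposed to compound for 16 h before reading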
How it was run: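 HCT116 cells, 4000/well, dosed 5 h after plating by pin transfer (217-fold dilution from DMSO stock) and incubated 16 h at 37C, 5% CO2. Viability read as ATP luminescence with CellTiter-Glo after 30 min at room temperature.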

[5] = target: Cellular tumor antigen p53 (Homo sapiens) (UniProt P04637); experiment: TOX21_p53_BLA_p3_ratio: Tox21 HCT-116 p53 Agonism Beta-lactamase Assay, Ratio, Phase 3 (AID 2283596)
How it was run: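 Cells were seeded at 4000/well, rested 5 h at 37C, then dosed with DMSO compound solutions (217-fold dilution) for 16 h. CCF4-AM substrate was loaded for 2 h at room temperature, and the 460/530 nm emission ratio was fitted for gain of signal versus DMSO.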

[6] = TOX21_p53_BLA_p4_viability: Viability Assessment in the Tox21 HCT-116 p53 Agonism Beta-lactamase Assay, Phase 4 (AID 2283597);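 note: hits lower the luminescence signal meaning cytotoxicity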
How it was run: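 Cytotoxicity was inferred from loss of CellTiter-Glo luminescence. HCT116 cells had been dosed with compounds after 5 h plating, incubated 16 h at 37C and 5% CO2, and exposed to the CCF4-AM substrate for 2 h.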

[7] = target: Cellular tumor antigen p53 (Homo sapiens) (UniProt P04637); experiment: TOX21_p53_BLA_p5_ratio: Tox21 HCT-116 p53 Agonism Beta-lactamase Assay, Ratio, Phase 5 (AID 2283599)
How it was run: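 HCT-116 p53-bla cells (4000/well) plated 5 h, dosed with compound (217-fold DMSO dilution) for 16 h at 37 C; CCF4-AM substrate 2 h at room temperature. Activity is the 460/530 nm emission ratio (405 nm excitation), fitted in gain-of-signal direction versus DMSO.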

[8] = TOX21_p53_BLA_p5_viability: Viability Assessment in the Tox21 HCT-116 p53 Agonism Beta-lactamase Assay, Phase 5 (AID 2283600)
How it was run: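 Luciferase-coupled ATP quantitation of cells treated for 16 h (37C, 5% CO2) with test chemicals delivered in DMSO via a 217-fold dilution; 4000 cells/well; reagent incubated 30 min at room temperature before luminescence reading.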

Sequence of Cellular tumor antigen p53 (Homo sapiens) (P04637 whole entry, looked up): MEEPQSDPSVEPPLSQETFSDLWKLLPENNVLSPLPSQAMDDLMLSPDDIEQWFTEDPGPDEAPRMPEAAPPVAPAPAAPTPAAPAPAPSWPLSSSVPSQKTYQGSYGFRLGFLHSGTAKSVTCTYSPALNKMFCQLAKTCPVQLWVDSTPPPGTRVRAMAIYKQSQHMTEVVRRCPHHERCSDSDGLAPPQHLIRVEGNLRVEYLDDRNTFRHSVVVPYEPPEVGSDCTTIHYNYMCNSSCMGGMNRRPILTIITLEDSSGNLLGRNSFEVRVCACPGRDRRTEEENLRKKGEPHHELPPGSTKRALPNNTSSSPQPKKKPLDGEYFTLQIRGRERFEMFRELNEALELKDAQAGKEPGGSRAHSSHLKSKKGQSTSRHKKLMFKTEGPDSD

Row | Structure (SMILES) | outcome [1] | AC50 [2] | AC50 [3] | AC50 [4] | outcome [4] | AC50 [5] | AC50 [6] | AC50 [7] | AC50 [8] | outcome [2] | outcome [3] | outcome [5] | outcome [6] | outcome [7] | outcome [8] | AC50 [1]
1 | COc1ccc(CCN2CCC(Nc3nc4ccccc4n3Cc3ccc(F)cc3)CC2)cc1 | inactive | 15.2 µM (active) and 38.9 µM (active) | 31.1 µM (active) and 43.8 µM (active) | 15.2 µM (active) | inactive | 37.5 µM (active) | 14.4 µM (active) and 23 µM (active) | 38.8 µM (active) and 42.9 µM (active) | 25.7 µM (active) and 40.5 µM (active) |  |  |  |  |  |  | 
2 | Cc1cc(C)nc(NS(=O)(=O)c2ccc(N)cc2)n1 | inactive |  |  |  | inactive |  |  |  |  | inactive | inactive | inactive | inactive | inactive | inactive | 
3 | CCCCC(CC)COC(=O)c1ccc(O)cc1 (stereo not given) |  | 41.9 µM (active) and 67.8 µM (active) | 76.7 µM (active) and 74.7 µM (active) | 84.1 µM (active) | inactive |  |  | 69.4 µM (active) and 62.4 µM (active) | 56.6 µM (active) and 66.6 µM (active) |  |  |  |  |  |  | 100 µM (active) and 121 µM (active)
4 | CCCCCc1ccco1 | inactive |  |  | 58 µM (active) |  |  |  |  |  | inactive | inactive | inactive | inactive | inactive | inactive | 
5 | IC(I)I | inactive |  |  |  | inactive |  |  |  |  | inactive | inactive | inactive | inactive | inactive | inactive | 
6 | Oc1c(Cl)cc(Cl)c(Cl)c1Cc1c(O)c(Cl)cc(Cl)c1Cl | inactive | 9.14 µM (active) and 38.7 µM (active) | 10.3 µM (active) and 583 nM (active) and 984 nM (active) | 39.9 µM (active) and 568 nM (active) | inactive | 19.5 µM (active) and 446 nM (active) and 1.07 µM (active) | 36.9 µM (active) and 49.3 µM (active) and 1.62 µM (active) | 13.8 µM (active) and 26.4 µM (active) and 18.6 µM (active) |  | inactive |  |  |  |  | inactive | 
